From the supplement of paper PMC7695840
Where a name gives a salt, the structure may show the parent alone.

Tested on: Staphylococcus aureus MW2 delta-mecA (mecA-)
Experiment: normalized GFP fluorescence (growth of mecA- strain) (fraction of control range); higher = more growth of mecA- strain
Conditions: compound concentration: 150 uM; cefoxitin: subinhibitory; fluorescent label: GFP
Method in brief: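 Pre-induced S. aureus MW2 mecA+ (DsRed) and ΔmecA (GFP) cells were mixed 1:1 in LB with a daily-set subinhibitory cefoxitin dose. They were dispensed at 5 µL/well onto 150 μM compound (1.5% DMSO) in 1536-well plates, single replicate. Growth was 20 h at 37 °C, 90% humidity, unshaken, and DsRed (540/590) and GFP (485/520) were then read. Each channel was scaled per plate between the medians of the single-strain controls. Plates with high No Treatment ratios and rows with DsRed/GFP >10 were excluded.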

Row | SMILES | normalized GFP fluorescence
1 | N#Cc1ccc2[nH]cc(CCCCN3CCN(c4ccc5oc(C(N)=O)cc5c4)CC3)c2c1 | 0.0415
2 | Oc1ncnc2[nH]ncc12 | 0.524
3 | COCCCC/C(=N\OCCN)c1ccc(C(F)(F)F)cc1 | 0.551
4 | Nc1ccc(S(=O)(=O)Nc2ncccn2)cc1 | 0.475
5 | CCN(CC)CCCC(C)Nc1ccnc2cc(Cl)ccc12 (centres undefined) | 0.506
6 | NS(=O)(=O)c1cc(C2(O)NC(=O)c3ccccc32)ccc1Cl (centres undefined) | 0.344
7 | CCCCC(=O)O[C@]1(C(=O)CO)CC[C@H]2[C@@H]3CCC4=CC(=O)CC[C@]4(C)[C@H]3[C@@H](O)C[C@@]21C | 0.382
8 | CC(C)(C)NCC(O)COc1cccc2c1CC(O)C(O)C2 (centres undefined) | 0.721
9 | CO[C@H]1C[C@@H]2CC[C@@H](C)[C@@](O)(O2)C(=O)C(=O)N2CCCC[C@H]2C(=O)O[C@H]([C@H](C)C[C@@H]2CC[C@@H](OC(=O)C(C)(CO)CO)[C@H](OC)C2)CC(=O)[C@H](C)/C=C(\C)[C@@H](O)[C@@H](OC)C(=O)[C@H](C)C[C@H](C)/C=C/C=C/C=C/1C [Temsirolimus (Torisel)] | -0.00155
10 | C[n+]1ccccc1C=NO | 0.166
11 | C[C@@H]1C[C@H]2[C@@H]3CCC4=CC(=O)C=C[C@]4(C)[C@@]3(Cl)[C@@H](O)C[C@]2(C)[C@@]1(OC(=O)c1ccco1)C(=O)CCl | 0.456
12 | Cc1cc2c(cc1CC(=O)c1sccc1S(=O)(=O)Nc1onc(C)c1Cl)OCO2 | 0.251
13 | C[N+](C)(C)C[C@H](O)CC(=O)[O-] | 0.791
14 | CCCc1nn(C)c2c(=O)[nH]c(-c3cc(S(=O)(=O)N4CCN(C)CC4)ccc3OCC)nc12 | 0.331
15 | CC(C)[C@H](N)C(=O)OCCOCn1cnc2c(=O)nc(N)[nH]c21 [Valaciclovir HCl] | 0.302
16 | CN(C)CCc1c[nH]c2ccc(CS(=O)(=O)N3CCCC3)cc12 | 0.546
17 | Cc1c(OCC(F)(F)F)ccnc1C[S+]([O-])c1nc2ccccc2[nH]1 (centres undefined) [Lansoprazole] | 0.122
18 | Nc1c(Br)cc(Br)cc1CN[C@H]1CC[C@H](O)CC1 [Ambroxol HCl] | 0.21
19 | CC(=O)OCC(=O)[C@@]1(O)CC[C@H]2[C@@H]3CCC4=CC(=O)CC[C@]4(C)[C@H]3[C@@H](O)C[C@@]21C | 0.58
20 | Nc1ccc(S(=O)(=O)c2ccc(N)cc2)cc1 | 0.296

Row | SMILES | normalized GFP fluorescence
21 | NS(=O)(=O)c1cc(Cl)c(Cl)c(S(N)(=O)=O)c1 [Dichlorphenamide (Diclofenamide)] | 0.31
22 | O=C(O)COCCN1CCN([C@H](c2ccccc2)c2ccc(Cl)cc2)CC1 | 0.222
23 | Cn1c(=O)c2c(ncn2CC2OCCO2)n(C)c1=O | 0.29
24 | S=c1[nH]cnc2nc[nH]c12 | 0.195
25 | CN(C(=O)C(Cl)Cl)c1ccc(OC(=O)c2ccco2)cc1 | 0.156
26 | O=C1CN2Cc3c(ccc(Cl)c3Cl)N=C2N1 | 0.237
27 | C[C@]12C=CC(=O)C=C1CC[C@@H]1[C@@H]2C(=O)C[C@@]2(C)[C@H]1CC[C@]2(O)C(=O)CO | 0.371
28 | O=C(CCCN1CCC(O)(c2ccc(Br)cc2)CC1)c1ccc(F)cc1 | 0.243
29 | OC(CCN1CCCCC1)(c1ccccc1)C1CCCCC1 (centres undefined) | 0.277
30 | CC(C)NCC(O)COc1ccc(COCCOC(C)C)cc1 (centres undefined) | 0.499
31 | CN(CCOc1ccc(CC2SC(=O)NC2=O)cc1)c1ccccn1 (centres undefined) | 0.341
32 | COCCCOc1ccnc(C[S+]([O-])c2nc3ccccc3[nH]2)c1C (centres undefined) | 0.186
33 | COc1ccc(-c2cc(=O)c3c(O)cc(O[C@@H]4O[C@H](CO[C@@H]5O[C@@H](C)[C@H](O)[C@@H](O)[C@H]5O)[C@@H](O)[C@H](O)[C@H]4O)cc3o2)cc1O [Diosmin] | 0.55
34 | COc1ccc(CNc2nc(N3CCC[C@H]3CO)ncc2C(=O)NCc2ncccn2)cc1Cl [Avanafil] | 0.53
35 | COc1cc2c3cc1Oc1cc(ccc1O)C[C@@H]1c4c(cc(OC)c(O)c4Oc4ccc(cc4)C[C@@H]3N(C)CC2)CC[N+]1(C)C | 0.357
36 | COc1ccc(-c2ccc3cc(C(=O)O)ccc3c2)cc1C12CC3CC(CC(C3)C1)C2 | 0.582
37 | Cn1cnc2c1c(=O)[nH]c(=O)n2C | 0.351
38 | O[C@H]1[C@H](O)[C@@H](O)[C@H](O)[C@@H](O)[C@H]1O | 0.236
39 | C[C@H]1C[C@H]2[C@@H]3CCC4=CC(=O)C=C[C@]4(C)[C@@]3(F)[C@@H](O)C[C@]2(C)[C@@]1(O)C(=O)CO [Betamethasone (Celestone)] | 0.0397
